Reference: PubChem BioAssay (NCATS)
Values joined by “and” are separate entries in the source; they are usually repeats but may differ in a detail not shown here. Equal entries are not always repeated. Records with an inconclusive call do not appear. Active and inactive are the calls of the source. Unless noted, the call rests on the fitted dose curve; in most records, active means well fitted curve in the direction sought with a large enough effect; inconclusive means small, poorly fitted or top-dose-only effect, or another doubt; inactive means no such curve, though single readings can be large; an effect the other way counts as inactive or inconclusive.

What was measured:
[1] = High-throughput drug toxicity screening in the BPDCN cell line Cal-1 (AID 1224825; call rule not given here); settings: Cal-1 BPDCN cell viability, qHTS; at 45.8 µM (top of the series) unless noted
In short: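 Cal-1 cells, 500 per well in phenol-red-free RPMI with 10% FBS, exposed to compounds for 48 hours at 37C, 5% CO2. Viability read by CellTiter-Glo luminescence; percent activity normalized to DMSO (100%) and 9.2 uM bortezomib final (0%).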

[2] = qHTS assay for measurement of the activity of small molecule inhibitors on Zika virus induced Caspase-3 activity in human iPSC derived neural progenitor cells (hNPCs) (AID 1224857); settings: hNPCs ZIKV-induced caspase-3/7, Caspase-Glo luminescence, 6 h; series mostly up to 45.7 µM; further: nearly all actives have a fitted effect of over 65% in size
In short: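 Quantitative HTS format: human iPSC neural progenitors, 1 h compound pretreatment, ZIKV 2 FFU/cell for 6 h at 37 C. Percent inhibition derived from luminescent caspase-3/7 signal between uninfected and infected controls.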

[3] = qHTS assay for measurement of the activity of small molecule inhibitors on Zika virus induced Caspase-3 activity in human astrocytoma cells (AID 1224859); settings: SNB-19 ZIKV-induced caspase-3/7, luminescence, 6 h; series mostly up to 45.7 µM
In short: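 Readout is luminescence from Caspase-Glo 3/7 added after a 6 h ZIKV infection (2 FFU/cell) of compound-pretreated (1 h) SNB-19 cells; data expressed as % inhibition versus uninfected and infected wells.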

[4] = qHTS Screen of the MIPE 4.0 Collection Against Ewings Sarcoma (RDES) (AID 1259252); settings: RD-ES Ewing sarcoma viability, CellTiter-Glo, 48 h; series mostly up to 45.8 µM; further: nearly all actives have a fitted effect of over 35% in size; further: potency means the concentration at half of the fitted maximal effect
In short: (§1)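 Log-phase cells in RPMI with 5% FBS attached for 4 h, then received compounds as a titration for 48 h at 37C, 5% CO2. Viability was read by CellTiter-Glo luminescence and normalized to DMSO and no-cell wells.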

[5] = qHTS Screen of the MIPE 4.0 Collection Against Ewings Sarcoma (TC71) (AID 1259253); settings: TC71 Ewing sarcoma viability, CellTiter-Glo, 48 h; series mostly up to 45.8 µM; further: nearly all actives have a fitted effect of over 40% in size; further: potency means the concentration at half of the fitted maximal effect
In short: as §1

[6] = qHTS Screen of the MIPE 4.0 Collection Against Ewings Sarcoma (EW8) (AID 1259255); settings: EW8 Ewing sarcoma viability, CellTiter-Glo, 48 h; series mostly up to 45.8 µM; further: nearly all actives have a fitted effect of over 35% in size; further: potency means the concentration at half of the fitted maximal effect
In short: as §1

[7] = qHTS Screen of the MIPE 4.0 Collection Against Ewings Sarcoma (TC32) (AID 1259256); settings: TC32 Ewing sarcoma viability, CellTiter-Glo, 48 h; series mostly up to 45.8 µM; further: nearly all actives have a fitted effect of over 45% in size; further: potency means the concentration at half of the fitted maximal effect
In short: as §1

[8] = P-glycoprotein substrates identified in KB-8-5-11 adenocarcinoma cell line, qHTS therapeutic library screen (AID 1346987); settings: KB-8-5-11 (P-gp overexpressing) viability, CellTiter-Glo, 72 h; series mostly up to 44.5 µM; further: nearly all actives have a fitted effect of over 65% in size; further: potency means the concentration at half of the fitted maximal effect
In short: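 KB-8-5-11, a colchicine-selected P-gp-overexpressing KB-3-1 subline, was grown without colchicine for the assay. Cells were seeded at 500 cells/well, dosed in concentration-response and incubated 72 h at 37 degree C, 5% CO2. Viability was read by CellTiter-Glo luminescence.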

[9] = NS1 protein of Zika virus - qHTS assay to identify small molecule inhibitors in human HEK 293 cells (AID 1347053); settings: HEK293 ZIKV MR766 infection, NS1 TR-FRET, 24 h; series mostly up to 46.1 µM; further: nearly all actives have a fitted effect of over 55% in size; further: potency means the concentration at half of the fitted maximal effect
In short: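 Inhibition of NS1 expression was scored in HEK 293 cells given compound 1 h ahead of MR766 virus (MOI = 0.5). Following 24 h at 37 C, two anti-NS1 antibodies generated a TR-FRET signal, scaled between uninfected and infected controls.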

[10] = qHTS of pediatric cancer cell lines to identify multiple opportunities for drug repurposing: Primary screen for TC32 cells (AID 1347089); settings: TC32 Ewing sarcoma viability, CellTiter-Glo luminescence, 48 h; series mostly up to 45.8 µM; further: nearly all actives have a fitted effect of over 60% in size; further: potency means the concentration at half of the fitted maximal effect
In short: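 Measured quantity: luminescence from CellTiter-Glo, reflecting metabolically active TC32 cells following 48 h of compound. Curves came straight from multi-point titrations, with 8 or 11 points in primary and 11 in confirmatory screening.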

[11] = qHTS of pediatric cancer cell lines to identify multiple opportunities for drug repurposing: Primary screen for DAOY cells (AID 1347090); settings: DAOY medulloblastoma viability, CellTiter-Glo luminescence, 48 h; series mostly up to 46 µM; further: nearly all actives have a fitted effect of over 55% in size; further: potency means the concentration at half of the fitted maximal effect
In short: (§2)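 Viability measured as metabolically active cells via CellTiter-Glo luminescence following 48 hours of compound exposure, 11-point dilutions in confirmatory testing. 500-1,000 cells/well plated 5 hours before dosing; controls were DMSO and 2.3 µM bortezomib.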

[12] = qHTS of pediatric cancer cell lines to identify multiple opportunities for drug repurposing: Primary screen for A673 cells (AID 1347092); settings: A673 Ewing sarcoma viability, CellTiter-Glo ATP luminescence, 48 h; series mostly up to 46 µM; further: nearly all actives have a fitted effect of over 45% in size; further: potency means the concentration at half of the fitted maximal effect
In short: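 Cells are plated, rested 5 h, dosed by pintool, incubated 48 h, then lysed with CellTiter-Glo and read by luminescence. DMSO is the neutral control; bortezomib at 2.3 uM final is the positive control.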

[13] = qHTS of pediatric cancer cell lines to identify multiple opportunities for drug repurposing: Primary screen for SK-N-MC cells (AID 1347093); settings: SK-N-MC viability, CellTiter-Glo luminescence, 48 h; series mostly up to 46 µM; further: potency means the concentration at half of the fitted maximal effect
In short: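 Metabolically active cells were quantified by ATP-dependent luminescence (CellTiter-Glo, 15 min at room temperature) following 48 h treatment. Cells had been plated at 500-1,000 per well and settled for 5 h beforehand.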

[14] = qHTS of pediatric cancer cell lines to identify multiple opportunities for drug repurposing: Primary screen for BT-37 cells (AID 1347094); settings: BT-37 viability, CellTiter-Glo luminescence, 48 h; series mostly up to 57.3 µM; further: potency means the concentration at half of the fitted maximal effect
In short: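 500-1,000 cells/well; 5 h pre-incubation 37 °C/5% CO2; compound pinned; 48 h; CellTiter-Glo, 15 min RT; luminescence. MIPE 11-pt from 0.78 nM, NPC 8-pt from 0.59 nM final. Bortezomib 2.3 µM final as positive control.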

[15] = qHTS of pediatric cancer cell lines to identify multiple opportunities for drug repurposing: Primary screen for SJ-GBM2 cells (AID 1347091); settings: SJ-GBM2 viability, CellTiter-Glo luminescence, 48 h; series mostly up to 46 µM; further: potency means the concentration at half of the fitted maximal effect
In short: as §2

O=C(c1ccc(F)cc1)N1CCC[C@H](c2nc(-c3ccc(F)cc3)no2)C1
active: Potency [8] 0.118 µM
111%: viability (% of control) [1]
inactive: Potency [2] | Potency [3] | Potency [4] | Potency [5] | Potency [6] | Potency [7] | Potency [9] | Potency [10] | Potency [11] | Potency [12] | Potency [13] | Potency [14]

Nc1ccn(C2CO[C@H](CO)O2)c(=O)n1 (stereo not given in full)
99.2%: viability (% of control) [1]
inactive: Potency [2] | Potency [3] | Potency [4] | Potency [5] | Potency [6] | Potency [7] | Potency [8] | Potency [9] | Potency [10] | Potency [11] | Potency [15] | Potency [12] | Potency [13] | Potency [14]

C[C@]12C=CC(=O)N[C@@H]1CC[C@H]1[C@H]3CC[C@@H](C(=O)Nc4cc(C(F)(F)F)ccc4C(F)(F)F)[C@@]3(C)CC[C@@H]12
inactive: Potency [2] | Potency [3] | Potency [4] | Potency [5] | Potency [6] | Potency [7] | Potency [8] | Potency [9] | Potency [10] | Potency [11] | Potency [14]
93%: viability (% of control) [1]
active: Potency [15] 14.8 µM

CC(C)[C@H](CO)Nc1nc(Nc2cccc(Cl)c2)c2ncn(C(C)C)c2n1
active: Potency [4] 5.9 µM | Potency [5] 7.43 µM | Potency [6] 16.6 µM | Potency [7] 10.5 µM | Potency [8] 10.5 µM and 20.6 µM | Potency [9] 23.5 µM | Potency [15] 16.6 µM | Potency [12] 14.8 µM | Potency [13] 1.32 µM | Potency [14] 21.7 µM
inactive: Potency [2] | Potency [3]
1.87%: viability (% of control) [1]

CN(C)CCN1C(=O)c2cccc3cc(N)cc(c23)C1=O
4.08%: viability (% of control) [1]
inactive: Potency [2] | Potency [3] | Potency [7] | Potency [9]
active: Potency [4] 16.6 µM | Potency [5] 14.8 µM | Potency [6] 1.66 µM | Potency [8] 14.8 µM | Potency [11] 23.5 µM | Potency [15] 14.8 µM | Potency [14] 6.85 µM

Nc1nc(N)c2nc(-c3cccc(O)c3)c(-c3cccc(O)c3)nc2n1
5.3%: viability (% of control) [1]
active: Potency [4] 23.5 µM | Potency [5] 20.9 µM | Potency [6] 23.5 µM | Potency [7] 20.9 µM | Potency [8] 11.8 µM | Potency [10] 18.6 µM | Potency [11] 7.43 µM | Potency [15] 8.33 µM | Potency [12] 2.35 µM | Potency [13] 1.48 µM | Potency [14] 21.7 µM
inactive: Potency [2] | Potency [3]

O=c1[nH]c(=O)n([C@H]2C[C@@H](O)[C@@H](CO)O2)cc1F
inactive: Potency [2] | Potency [3]
active: Potency [4] 0.059 µM | Potency [5] 0.0935 µM | Potency [6] 0.059 µM | Potency [7] 0.059 µM | Potency [8] 1.66 µM | Potency [9] 0.833 µM | Potency [10] 0.93 µM | Potency [12] 1.87 µM | Potency [13] 16.6 µM | Potency [14] 0.685 µM
19.4%: viability (% of control) [1]

C[C@@H]1C(=O)O[C@H]2CC34[C@H]5C[C@@H](C(C)(C)C)C36[C@H](OC(=O)[C@@H]6O)O[C@@]4(C(=O)O5)[C@]21O (stereo not given in full)
inactive: Potency [2] | Potency [3] | Potency [4] | Potency [5] | Potency [6] | Potency [7] | Potency [8] | Potency [10] | Potency [11] | Potency [15] | Potency [12] | Potency [13]
69%: viability (% of control) [1]

COc1cc(C=CC(=O)CC(=O)C=Cc2ccc(O)c(OC)c2)ccc1O
active: Potency [4] 7.62 µM | Potency [5] 21.5 µM | Potency [6] 6.05 µM | Potency [7] 12.1 µM | Potency [8] 48.1 µM | Potency [10] 33.9 µM | Potency [11] 21.5 µM | Potency [15] 30.3 µM | Potency [12] 6.79 µM | Potency [13] 5.4 µM | Potency [14] 31.4 µM
inactive: Potency [2] | Potency [3]
5.08% [at 92.2 µM]: viability (% of control) [1]

NC(=O)c1cccc(-c2cccc(OC(=O)NC3CCCCC3)c2)c1
inactive: Potency [2] | Potency [3] | Potency [4] | Potency [5] | Potency [6] | Potency [7] | Potency [8] | Potency [10] | Potency [11] | Potency [13] | Potency [14]
91.7%: viability (% of control) [1]

C=C(C)[C@@H]1CC[C@]2(C(=O)O)CC[C@]3(C)[C@H](CC[C@@H]4[C@@]5(C)CC[C@H](O)C(C)(C)[C@@H]5CC[C@]43C)[C@@H]12
inactive: Potency [2] | Potency [3] | Potency [4] | Potency [5] | Potency [6] | Potency [7] | Potency [8] | Potency [9] | Potency [10] | Potency [11] | Potency [14]
85.4%: viability (% of control) [1]

O=C1CSC(=O)N1C(CCc1ccncc1)COc1ccc(-c2cccc([N+](=O)[O-])c2)cc1 (stereo not given)
33%: viability (% of control) [1]
inactive: Potency [2] | Potency [3] | Potency [8] | Potency [9]
active: Potency [4] 2.96 µM | Potency [5] 4.69 µM | Potency [6] 13.2 µM | Potency [7] 6.62 µM | Potency [12] 7.43 µM | Potency [13] 10.5 µM

c1cncc(CN2CCC(n3ncc4c(N5CCOCC5)nc(-c5ccc6[nH]ccc6c5)nc43)CC2)c1
9.02%: viability (% of control) [1]
active: Potency [4] 13.2 µM | Potency [5] 13.2 µM | Potency [6] 6.62 µM | Potency [7] 5.9 µM | Potency [8] 469 nM and 2.31 µM | Potency [9] 14.8 µM | Potency [11] 18.7 µM | Potency [15] 3.32 µM | Potency [12] 11.8 µM | Potency [13] 7.43 µM | Potency [14] 7.69 µM
inactive: Potency [2] | Potency [3]
